From the supplement of paper PMC8007513
Structures can show the parent of a compound that is named as a salt. ± gives the standard error. The whole screen tested about 1,300 compounds, of which about 75 (6%) showed an effect of 50% or more. Many of the other results were omitted from the sample, so strong results are more common in it than they were.

System: Trichoderma virens ATCC 9645
Experiment: growth yield (OD600) relative to untreated control; higher = less growth inhibition
Details: compound concentration: 100 uM
Method in brief: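 Growth appears as means of duplicate screens, relative to the control containing neither agent. To obtain it, OD600 was read on a BioTek EL800 at 40 h and 72 h. The cultures were 100 μl aliquots in 96-well plates at 30 °C, holding Trichoderma virens ATCC 9645 spores at 15,000 spores ml^−1 in potato dextrose broth, library compounds at 100 μM final, and, in some wells, a biocide at 200 ng ml^−1.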

Question: `CC(=O)OCC(=O)[C@@]1(O)[C@H](C)C[C@H]2[C@@H]3CCC4=CC(=O)C=C[C@]4(C)[C@@]3(F)[C@@H](O)C[C@@]21C` [Dexamethasone acetate] was tested. Which growth yield (40 h) did it give?
Answer: 102 ± 4%

Question: What about the growth yield (72 h) of the same compound?
Answer: 103 ± 3.7%

Question: Which results are given for `COc1cc2nc(N(C)CCCNC(=O)C3CCCO3)nc(N)c2cc1OC` (stereo not drawn) [Alfuzosin hydrochloride]?
Answer: growth yield (40 h): 104.7 ± 0.79%; growth yield (72 h): 105 ± 3.6%

Question: What does the source list for `CCC1(c2ccccc2)NC(=O)N(C)C1=O` (stereo not drawn) [Mephenytoin]?
Answer: growth yield (40 h): 110 ± 4.9%; growth yield (72 h): 102 ± 4.5%

Question: What does the source list for `C=C(NC(=O)C(=C)NC(=O)c1csc(C2=N[C@@H]3c4csc(n4)[C@H]4NC(=O)c5csc(n5)[C@H]([C@](C)(O)[C@@H](C)O)NC(=O)[C@H]5CSC(=N5)/C(=C/C)NC(=O)[C@H]([C@@H](C)O)NC(=O)c5csc(n5)[C@]3(CC2)NC(=O)[C@H](C)NC(=O)C(=C)NC(=O)[C@H](C)NC(=O)[C@H]([C@@H](C)CC)N[C@@H]2C=Cc3c([C@H](C)O)cc(nc3[C@H]2O)C(=O)O[C@@H]4C)n1)C(N)=O` [Thiostrepton]?
Answer: growth yield (40 h): 96.6 ± 2.9%; growth yield (72 h): 99 ± 2.1%

Question: Which growth yield (40 h) does the source give for `CCCCc1oc2ccc(NS(C)(=O)=O)cc2c1C(=O)c1ccc(OCCCN(CCCC)CCCC)cc1` [Dronedarone hydrochloride] here?
Answer: 6.19 ± 1.8%

Question: And the growth yield (72 h)?
Answer: 1.99 ± 0.52%

Question: `CCCCc1ncc(/C=C(\Cc2cccs2)C(=O)O)n1Cc1ccc(C(=O)O)cc1` [Eprosartan mesylate] was tested. Which growth yield (40 h) did it give?
Answer: 98.3 ± 5.6%

Question: And the growth yield (72 h)?
Answer: 94.08 ± 0.94%

Question: How did the growth yield (40 h) turn out when `COc1ncnc(NS(=O)(=O)c2ccc(N)cc2)c1OC` [Sulfadoxine] was run?
Answer: 91 ± 9.4%

Question: What about the growth yield (72 h) of the same compound?
Answer: 101 ± 2.6%

Question: For `OCCN1CCN(CCCN2c3ccccc3C=Cc3ccccc32)CC1` [Opipramol dihydrochloride], which growth yield (40 h) is on record?
Answer: 91.3 ± 1.1%

Question: And the growth yield (72 h)?
Answer: 98.1 ± 1.4%

Question: Which results are given for `CNC(=O)c1c(I)c(C(=O)NCC(=O)Nc2c(I)c(C(=O)O)c(I)c(C(=O)NCCO)c2I)c(I)c(N(C)C(C)=O)c1I` [Ioxaglic acid]?
Answer: growth yield (40 h): 105 ± 5.2%; growth yield (72 h): 101 ± 2.2%

Question: `Cc1scc2c1N(C(=O)CN1CCN(C)CC1)c1ccccc1NC2=O` [Telenzepine dihydrochloride] was tested. Which growth yield (40 h) did it give?
Answer: 99.75 ± 0.32%

Question: And the growth yield (72 h)?
Answer: 103 ± 1.1%

Question: Which growth yield (40 h) does the source give for `CO[C@@]1(NC(=O)Cc2cccs2)C(=O)N2C(C(=O)O)=C(COC(N)=O)CS[C@@H]21` [Cefoxitin sodium salt] here?
Answer: 94.4 ± 3.5%

Question: What about the growth yield (72 h) of the same compound?
Answer: 94.8 ± 1.9%

Question: Which results are given for `CN(C)CCOc1ccc(/C(=C(/CCCl)c2ccccc2)c2ccccc2)cc1` [Toremifene]?
Answer: growth yield (40 h): 3.81 ± 0.32%; growth yield (72 h): 2.73 ± 0.21%

Question: With `OC(Cn1cncn1)(Cn1cncn1)c1ccc(F)cc1F` [Fluconazole] as the compound, how does the growth yield (40 h) read?
Answer: 55.1 ± 1.8%

Question: And the growth yield (72 h)?
Answer: 61.14 ± 0.52%

Question: Which growth yield (40 h) does the source give for `CCN1CCCC(OC(=O)C(c2ccccc2)c2ccccc2)C1` (stereo not drawn) [Piperidolate hydrochloride] here?
Answer: 106 ± 0.79%

Question: And the growth yield (72 h)?
Answer: 105 ± 1.8%

Question: What does the source list for `COc1cc(C(=O)NCc2ccc(OCCN(C)C)cc2)cc(OC)c1OC` [Trimethobenzamide hydrochloride]?
Answer: growth yield (40 h): 103 ± 2.4%; growth yield (72 h): 97.75 ± 0.21%

Question: Which results are given for `CN(C)c1ccc(O)c2c1C[C@H]1C[C@H]3[C@H](N(C)C)C(O)=C(C(N)=O)C(=O)[C@@]3(O)C(O)=C1C2=O` [Minocycline hydrochloride]?
Answer: growth yield (40 h): 95.3 ± 0.64%; growth yield (72 h): 97.4 ± 2%

Question: `CCCCC(CC)CN1CN(CC(CC)CCCC)CC(C)(N)C1` (stereo not drawn) [Hexetidine] was tested. Which growth yield (40 h) did it give?
Answer: 105 ± 3.2%

Question: And the growth yield (72 h)?
Answer: 118 ± 6.3%

Question: Which results are given for `N=C(NCCCCCCNC(=N)NC(=N)Nc1ccc(Cl)cc1)NC(=N)Nc1ccc(Cl)cc1` [Chlorhexidine]?
Answer: growth yield (40 h): 2.7 ± 1.4%; growth yield (72 h): 2.31 ± 0.84%

Question: What does the source list for `CC(=O)c1ccc2c(c1)N(CCCN(C)C)c1ccccc1S2` [Acetopromazine maleate salt]?
Answer: growth yield (40 h): 109 ± 5.9%; growth yield (72 h): 111 ± 4.1%

Question: How did the growth yield (40 h) turn out when `NC[C@H]1CC[C@H](C(=O)O)CC1` [Tranexamic acid] was run?
Answer: 99.75 ± 0.64%

Question: And the growth yield (72 h)?
Answer: 102.2 ± 0.73%

Question: How did the growth yield (40 h) turn out when `COc1ccc(C(Cl)=C(c2ccc(OC)cc2)c2ccc(OC)cc2)cc1` [Chlorotrianisene] was run?
Answer: 101 ± 2.7%

Question: And the growth yield (72 h)?
Answer: 96.7 ± 1.5%

Question: Which results are given for `COc1ccnc(C[S+]([O-])c2nc3cc(OC(F)F)ccc3[nH]2)c1OC` (stereo not drawn) [Pantoprazole sodium]?
Answer: growth yield (40 h): 88.2 ± 6.2%; growth yield (72 h): 94 ± 3.8%

Question: How did the growth yield (40 h) turn out when `Cc1noc(NS(=O)(=O)c2ccc(N)cc2)c1C` [Sulfisoxazole] was run?
Answer: 87.4%

Question: What about the growth yield (72 h) of the same compound?
Answer: 96.2 ± 1.8%

Question: Which growth yield (40 h) does the source give for `CCCc1nc(C(C)(C)O)c(C(=O)O)n1Cc1ccc(-c2ccccc2-c2nnn[nH]2)cc1` [Olmesartan] here?
Answer: 100 ± 3.2%

Question: What about the growth yield (72 h) of the same compound?
Answer: 99.8 ± 2.9%

Question: `C[N+]1(C)CCC(OC(=O)C(O)(c2ccccc2)C2CCCC2)C1` (stereo not drawn) [Glycopyrrolate] was tested. Which growth yield (40 h) did it give?
Answer: 96.26 ± 0.95%

Question: What about the growth yield (72 h) of the same compound?
Answer: 90.72 ± 0.73%

Question: Which results are given for `C[C@]1(Cn2ccnn2)[C@H](C(=O)O)N2C(=O)C[C@H]2S1(=O)=O` [Tazobactam]?
Answer: growth yield (40 h): 98.96 ± 0.79%; growth yield (72 h): 96.8 ± 1.4%

Question: For `NC(N)=Nc1nc(CSCC/C(N)=N/S(N)(=O)=O)cs1` [Famotidine], which growth yield (40 h) is on record?
Answer: 103 ± 1.9%

Question: What about the growth yield (72 h) of the same compound?
Answer: 101 ± 1.3%

Question: `CC1(C)[C@@H](OC(=O)CCC(=O)O)CC[C@]2(C)[C@H]3C(=O)C=C4[C@@H]5C[C@@](C)(C(=O)O)CC[C@]5(C)CC[C@@]4(C)[C@]3(C)CC[C@@H]12` [Carbenoxolone disodium salt] was tested. Which growth yield (40 h) did it give?
Answer: 95 ± 4.1%

Question: And the growth yield (72 h)?
Answer: 94.6 ± 2.1%

Question: How did the growth yield (40 h) turn out when `CN1CCN(CCCN2c3ccccc3Sc3ccc(Cl)cc32)CC1` [Prochlorperazine dimaleate] was run?
Answer: 31 ± 8.7%

Question: And the growth yield (72 h)?
Answer: 108 ± 2.4%

Question: `CC(C)(C)NC[C@H](O)COc1ccccc1C1CCCC1` [Penbutolol sulfate] was tested. Which growth yield (40 h) did it give?
Answer: 109 ± 6.2%

Question: And the growth yield (72 h)?
Answer: 110 ± 5.1%

Question: Which growth yield (40 h) does the source give for `CCN1CCC[C@H]1CNC(=O)c1c(OC)ccc(Br)c1OC` [Remoxipride Hydrochloride] here?
Answer: 101 ± 1.9%

Question: And the growth yield (72 h)?
Answer: 101.8 ± 0.94%

Question: With `CCC(=O)[C@@]1(C)[C@H](C)C[C@H]2[C@@H]3CCC4=CC(=O)C=C[C@]4(C)[C@H]3[C@@H](O)C[C@@]21C` [Rimexolone] as the compound, how does the growth yield (40 h) read?
Answer: 112 ± 14%

Question: And the growth yield (72 h)?
Answer: 106 ± 8.3%

Question: How did the growth yield (40 h) turn out when `CCCCOC(=O)c1ccc(N)cc1` [Butamben] was run?
Answer: 66.9 ± 1.8%

Question: And the growth yield (72 h)?
Answer: 73 ± 2.5%

Question: How did the growth yield (40 h) turn out when `CN(Cc1cc(Br)cc(Br)c1N)C1CCCCC1` [Bromhexine hydrochloride] was run?
Answer: 99 ± 1.1%

Question: What about the growth yield (72 h) of the same compound?
Answer: 98.2 ± 1.9%

Question: For `CCN(CC)CCN[C@@H](C(=O)OCCC(C)C)c1ccccc1` [Camylofine chlorhydrate], which growth yield (40 h) is on record?
Answer: 104 ± 1.8%

Question: What about the growth yield (72 h) of the same compound?
Answer: 102 ± 1.5%

Question: With `Oc1ccc(OCc2ccccc2)cc1` [Monobenzone] as the compound, how does the growth yield (40 h) read?
Answer: 48.6 ± 0.64%

Question: What about the growth yield (72 h) of the same compound?
Answer: 53.3 ± 1.7%

Question: Which growth yield (40 h) does the source give for `CC(C(=O)O)c1ccc2c(c1)[nH]c1ccc(Cl)cc12` (stereo not drawn) [Carprofen] here?
Answer: 40.7 ± 15%

Question: What about the growth yield (72 h) of the same compound?
Answer: 88.9 ± 8%

Question: With `CC(CN(C)C)C(C)(O)Cc1ccc(Cl)cc1` (stereo not drawn) [Clobutinol hydrochloride] as the compound, how does the growth yield (40 h) read?
Answer: 105 ± 3.5%

Question: And the growth yield (72 h)?
Answer: 104 ± 2.5%

Question: How did the growth yield (40 h) turn out when `OCCOCCN1CCN(C2=Nc3ccccc3Sc3ccccc32)CC1` [Quetiapine hemifumarate] was run?
Answer: 108 ± 15%

Question: What about the growth yield (72 h) of the same compound?
Answer: 106 ± 12%

Question: Which results are given for `CC(Oc1c(Cl)cccc1Cl)C1=NCCN1` (stereo not drawn) [Lofexidine]?
Answer: growth yield (40 h): 104 ± 1.3%; growth yield (72 h): 105 ± 1.1%

Question: For `CC(=C(CCO)SSCC1CCCO1)N(C=O)Cc1cnc(C)nc1N` (stereo in doubt) [Fursultiamine Hydrochloride], which growth yield (40 h) is on record?
Answer: 104 ± 5.2%

Question: What about the growth yield (72 h) of the same compound?
Answer: 101 ± 3.1%

Question: `Clc1cc(Cl)c(OCC#CI)cc1Cl` [Haloprogin] was tested. Which growth yield (40 h) did it give?
Answer: 6.04 ± 1.6%

Question: What about the growth yield (72 h) of the same compound?
Answer: 5.14 ± 0.73%

Question: For `Oc1c(I)cc(Cl)c2cccnc12` [Clioquinol], which growth yield (40 h) is on record?
Answer: 18.3 ± 7.8%

Question: What about the growth yield (72 h) of the same compound?
Answer: 12.9 ± 5.3%

Question: Which results are given for `CN1CCC(=C2c3ccccc3Sc3ccccc32)CC1` [Pimethixene maleate]?
Answer: growth yield (40 h): 85.77 ± 0.64%; growth yield (72 h): 95.2 ± 1.9%
